Bioassay records (PubChem BioAssay)
Compounds with a hit are over-represented: about 8% of the library has one in this group of screens.
LASV entry inh: qHTS for Inhibitors of binding or entry into cells for Lassa Virus; Lassa virus pseudotyped entry inhibition, cell-based qHTS; Potency, µM (series often up to 49.2 µM), for inactives: at the highest dose activity change, negative = inhibition, usual class: inhibitors; 18,000 compounds, 4.1% hits; AID 720533, 2013
Marburg entry: qHTS for Inhibitors of binding or entry into cells for Marburg Virus | Potency, µM (titrated, usually from 49.2 µM), inactives show top-dose activity change, negative = inhibition, usual class: inhibitors | 18,000 compounds, 6.5% hits | Marburg virus pseudotype entry/binding inhibition, cell-based
* marks the source's active call; other numbers are inactive results; ! = repeats disagree; [ ] = remark or other dose. The call rests on the fitted dose curve; tested in HEK293 cells. On the % scale 0 is the no-effect control and ±100 the full control effect; potency means the concentration at half of the fitted maximal effect.

`C[n+]1cc2c3c(ccc2c2ccc4cc5c(cc4c21)OCO5)OCO3` gave LASV entry inh 20µM* and Marburg entry 6.3µM*.
COC(=O)CC=C[C@H](C)[C@H](Cc1ccccc1Br)OC was read as LASV entry inh -11%[8.59 µM] and Marburg entry 50%[8.59 µM].
`CN(C)CCOc1ccc(/C(=C(/CCCl)c2ccccc2)c2ccccc2)cc1` gave LASV entry inh -30% and Marburg entry inconclusive.
CCCCn1c(C)cc2c(c1=O)[C@H]1O[C@](c3ccsc3)(Cc3ccccc31)O2 was read as LASV entry inh 11%[8.59 µM] and Marburg entry inconclusive.
Screening Oc1cccc(-c2c3nc(c(-c4cccc(O)c4)c4ccc([nH]4)c(-c4cccc(O)c4)c4nc(c(-c5cccc(O)c5)c5ccc2[nH]5)CC4)C=C3)c1 returned LASV entry inh 25µM* and Marburg entry inconclusive.
For COc1cc(CCN)ccc1O the results were LASV entry inh -1% and Marburg entry 2%.
Screening CNCCCCCCCCSc1nc(C(C)C)ccc1C(=O)c1cccs1 returned LASV entry inh inconclusive and Marburg entry 5.6µM*.
`COC(=O)C1=C(C)N(Cc2ccccc2)C(=NCCc2c[nH]c3ccccc23)NC1c1ccc(Br)cc1` (stereo unspecified) gave LASV entry inh -14%[8.59 µM] and Marburg entry inconclusive.
Screening O=c1[nH]c(=O)n([C@@H]2O[C@H](CO)[C@@H](O)[C@H]2O)cc1F returned LASV entry inh 10µM* and Marburg entry inconclusive.
For COc1cccc([C@H]2NC(=O)C[C@@H]3C[C@@H](C)[C@@H](c4cccc(OC)c4)N3C(=O)C=CC[C@@H]2C)c1 the results were LASV entry inh 44%[8.59 µM] and Marburg entry 8%[8.59 µM].
For CC(=O)[C@]1(O)Cc2c(O)c3c(c(O)c2[C@@H](O[C@H]2C[C@H](N)[C@H](O)[C@H](C)O2)C1)C(=O)c1c(O)cccc1C3=O the results were Marburg entry 0.056µM*.
`Nc1ncnc2c1ncn2C1OC(CO)C(O)C1O` (stereo unspecified) gave LASV entry inh 0% and Marburg entry 5%.
CC1(C)[C@@H](O)CC[C@]2(C)C3C(=O)C=C4C5C[C@@](C)(C(=O)O)CC[C@]5(C)CC[C@@]4(C)[C@]3(C)CC[C@@H]12 (stereo partly specified) was read as LASV entry inh 4% and Marburg entry -10%.
C=CCOC(=O)N[C@H](C(C(=O)OC)=C(C)NCc1ccccc1)c1cccc(F)c1 was read as LASV entry inh 5%[8.59 µM] and Marburg entry inconclusive.
Screening O=c1nc2ccccc2c2n1C[C@H](CN1CCN(c3ccccc3)CC1)N2 returned LASV entry inh -1% and Marburg entry 0%.
For COC(=O)C1=C(C(=O)OC)[C@@H]2N(C)c3ccccc3[C@@]23C[C@@H](C(=O)OC)N(C(=O)NCCBr)C3=N1 the results were LASV entry inh -1%[8.59 µM] and Marburg entry inconclusive.
COC(=O)N[C@H](CC(C)=O)c1ccc2c(c1)OCO2 was read as LASV entry inh -15%[8.59 µM] and Marburg entry -17%[8.59 µM].
`CC[C@@H](C(=O)[C@@H](C)[C@@H](O)[C@H](C)CCc1ccc(C)c(O)c1C(=O)O)[C@H]1O[C@](CC)([C@H]2CC[C@](O)(CC)[C@H](C)O2)C[C@@H]1C` gave LASV entry inh 11µM* and Marburg entry -78%.
For C[C@@H]1N[S+](=O)([O-])c2c(F)cccc2O[C@H]1c1ccccc1 the results were LASV entry inh 2% and Marburg entry 10%.
Nc1nc(Cl)nc2c1ncn2C1OC(CO)C(O)C1F (stereo unspecified) was read as LASV entry inh 2.5µM* and Marburg entry 2.8µM*.
Screening COc1cccc([C@H]2NC(=O)CC=C[C@H](C)[C@@H](c3cccc(OC)c3)NC(=O)CC=C[C@H]2C)c1 returned LASV entry inh 17%[8.59 µM] and Marburg entry inconclusive.
`CC(=O)N1CCC[C@H]1C(=O)NCC1Cc2cc(Cl)cc(-c3ccc4[nH]ccc4c3)c2O1` (stereo partly specified) gave LASV entry inh -8% and Marburg entry -24%.
Screening Nc1ncn(C2CC(O)C(CO)O2)c(=O)n1 (stereo unspecified) returned LASV entry inh -12% and Marburg entry -6%.
COC(=O)N[C@H](CC(C)=O)c1ccc(F)cc1 was read as LASV entry inh 1%[8.59 µM] and Marburg entry 36%[8.59 µM].
`COc1ccc(CC2c3cc(OC)c(OC)cc3CCN2C)cc1OC` (stereo unspecified) gave LASV entry inh -19% and Marburg entry 4%.
`CCOC(=O)c1ccc(O)cc1` gave LASV entry inh 7% and Marburg entry 13%.
Screening CC(CCN1CCCc2nc(C)c(C)cc21)=NO[C@@H](C)c1cc(-c2c(C)cc(C)cc2C)no1 returned LASV entry inh 11%[8.59 µM] and Marburg entry -9%[8.59 µM].
